In PubChem BioAssay (EPA / NIEHS):
Calls of active or inactive are those of the source. Rule for the calls: active = hit-call score of the fitted dose curve at least 0.9, where 1 is the maximum; inactive = score below 0.9.

Legend:
[1] = read-out: Tissue Factor, F3 (gene 2152); assay: BSK_LPS_TissueFactor: BioMAP Diversity Plus: LPS Assay for Tissue Factor Biomarker Activity (AID 2283084); settings: primary human HUVEC with PBMC; actives raise or lower the signal
In short: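 Compound was added to an endothelial cell/PBMC co-culture, and after 24 h tissue factor (CD142) was read by ELISA. Gain or loss of signal was fitted against a DMSO baseline, and parallel SRB staining (560 nm) tracked overt cytotoxicity.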

[2] = read-out: Tumor necrosis factor (Homo sapiens) (UniProt P01375); assay: BSK_LPS_TNFa: BioMAP Diversity Plus: LPS Assay for Tumour Necrosis Factor alpha (TNFa) Biomarker Activity (AID 2283085); settings: primary human HUVEC with PBMC; actives raise or lower the signal;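 for AC50: TNFa protein level quantified by ELISA in the co-culture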
In short: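 Human umbilical vein endothelial cells co-cultured with PBMC were exposed to test chemical and TNFa measured by ELISA 24 h after dosing. Bidirectional curve fitting was done relative to DMSO as negative control and baseline.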

[3] = read-out: Vascular cell adhesion molecule 1 (VCAM1), VCAM1 (gene 7412); assay: BSK_LPS_VCAM1: BioMAP Diversity Plus: LPS Assay for Vascular cell adhesion molecule 1 (VCAM1) Biomarker Activity (AID 2283086); settings: primary human HUVEC with PBMC; actives raise or lower the signal
In short: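 Human umbilical vein endothelial cells co-cultured with peripheral blood mononuclear cells under LPS stimulation were exposed to test chemical for 24 h. VCAM-1 levels were then measured by ELISA, with bidirectional curve fitting relative to DMSO as negative control and baseline.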

CD38, CD38 (gene 952) = assay: BSK_SAg_CD38: BioMAP Diversity Plus: SAg Assay for CD38 Biomarker Activity (AID 2283087); settings: primary human HUVEC with PBMC; actives raise or lower the signal
In short: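 Fluorescence ELISA of cell-surface CD38 served as the read-out, with either increase or decrease fitted against DMSO controls. Cells were a human umbilical vein endothelium plus PBMC co-culture under SEB/TSST-1 stimulation, measured 24 h after dosing.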

CD40, CD40 (gene 958) = assay: BSK_SAg_CD40: BioMAP Diversity Plus: SAg Assay for CD40 Biomarker Activity (AID 2283088); settings: primary human HUVEC with PBMC; actives raise or lower the signal
In short: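 CD40 is measured by fluorescence ELISA in an endothelial/PBMC primary human co-culture at 24 h post-dose. Fitting is bidirectional, DMSO baseline. Parallel SRB staining (560 nm) flags cytotoxicity.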

CD69, CD69 (gene 969) = assay: BSK_SAg_CD69: BioMAP Diversity Plus: SAg Assay for CD69 Biomarker Activity (AID 2283089); settings: primary human HUVEC with PBMC; actives raise or lower the signal;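 for AC50: cell surface CD69 protein quantified by ELISA with fluorescence detection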
In short: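 HUVEC co-cultured with PBMC were dosed with chemical, and CD69 was measured by ELISA with fluorescence read-out 24 h later. Bidirectional curve fitting used DMSO as negative control and activity baseline.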

[4] = read-out: E-selectin (Homo sapiens) (UniProt P16581); assay: BSK_SAg_Eselectin: BioMAP Diversity Plus: SAg Assay for Eselectin Biomarker Activity (AID 2283091); settings: primary human HUVEC with PBMC; actives raise or lower the signal
In short: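 Cell-surface E-selectin is read by ELISA at 24 h in the SAg co-culture of HUVEC and PBMC. Curves are fitted in both directions relative to DMSO. Parallel SRB total-protein staining tracks overt toxicity.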

[5] = read-out: Monokine induced gamma interferon (MIG), CXCL9 (gene 4283); assay: BSK_SAg_MIG: BioMAP Diversity Plus: SAg Assay for Monokine induced gamma interferon (MIG) Biomarker Activity (AID 2283092); settings: primary human HUVEC with PBMC; actives raise or lower the signal
In short: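 HUVEC plus human PBMC co-culture, chemicals dosed and MIG (CXCL9) quantified by ELISA at 24 h. Bidirectional curve fitting against DMSO as negative control and baseline, so both gain and loss of signal count as activity.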

[6] = BSK_SAg_PBMCCytotoxicity: PBMC Cytotoxicity Assessment in the BioMAP Diversity Plus: SAg Assay (AID 2283093); settings: primary human HUVEC with PBMC;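 note: PBMC viability measured as Alamar Blue reduction fluorescence at 546/580 nm; fitted both ways against DMSO so a hit may be loss or gain of signal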;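 for AC50: PBMC superantigen activated with SEB plus TSST-1 one hour after compound addition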
In short: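 Human umbilical vein endothelial cells co-cultured with PBMC; PBMC (75,000/well) pre-treated with compound 1 h, then activated with SEB and TSST-1 (20 ng/mL final each) for 90 h. Alamar Blue added 6 h, fluorescence 546/580 nm; bidirectional fit versus DMSO.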

Measured: AC50

E-selectin (Homo sapiens), sequence (P16581 whole entry, looked up): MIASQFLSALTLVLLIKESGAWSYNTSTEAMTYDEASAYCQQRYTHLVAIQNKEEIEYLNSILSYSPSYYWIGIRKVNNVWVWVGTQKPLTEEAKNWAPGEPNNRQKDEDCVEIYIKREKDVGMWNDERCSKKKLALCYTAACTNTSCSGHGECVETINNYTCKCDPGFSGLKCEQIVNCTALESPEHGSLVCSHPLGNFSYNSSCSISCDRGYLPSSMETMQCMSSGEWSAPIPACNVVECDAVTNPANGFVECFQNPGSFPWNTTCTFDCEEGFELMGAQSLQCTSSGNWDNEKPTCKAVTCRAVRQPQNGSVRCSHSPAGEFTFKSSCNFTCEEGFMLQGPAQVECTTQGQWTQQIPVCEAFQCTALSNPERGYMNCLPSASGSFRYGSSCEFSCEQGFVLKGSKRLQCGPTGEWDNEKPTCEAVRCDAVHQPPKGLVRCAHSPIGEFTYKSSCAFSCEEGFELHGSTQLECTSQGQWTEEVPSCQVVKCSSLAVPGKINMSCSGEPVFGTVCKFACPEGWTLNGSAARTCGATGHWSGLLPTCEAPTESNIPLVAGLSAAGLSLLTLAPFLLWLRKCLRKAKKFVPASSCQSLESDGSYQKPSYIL
Tumor necrosis factor (Homo sapiens), sequence (P01375 whole entry, looked up): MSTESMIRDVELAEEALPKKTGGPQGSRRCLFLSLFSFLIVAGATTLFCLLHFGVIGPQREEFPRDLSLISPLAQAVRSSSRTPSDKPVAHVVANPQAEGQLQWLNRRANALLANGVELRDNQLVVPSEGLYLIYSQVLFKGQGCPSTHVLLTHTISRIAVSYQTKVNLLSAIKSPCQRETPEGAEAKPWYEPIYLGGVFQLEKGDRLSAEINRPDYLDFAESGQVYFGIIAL

CCCCCCCCCCCCN(C)C
inactive: all assays above

Cc1c([N+](=O)[O-])c(C)c([N+](=O)[O-])c(C(C)(C)C)c1[N+](=O)[O-]
active: [2] 28 µM | CD38, CD38 (gene 952) 1.63 µM
inactive: all other assays above

C#CCOC(=O)/C=C(C)/C=C/CC(C)CCCC(C)C (configuration not stated)
active: CD69, CD69 (gene 969) 20 µM
inactive: all other assays above

CC(C)(C)c1cc([N+](=O)[O-])cc(C(C)(C)C)c1O
active: CD38, CD38 (gene 952) 0.332 µM | CD40, CD40 (gene 958) 0.474 µM | CD69, CD69 (gene 969) 0.322 µM | [4] 0.219 µM
inactive: all other assays above

OC(Cc1ccccc1Cl)(Cn1[nH]cnc1=S)C1(Cl)CC1 (configuration not stated)
active: CD38, CD38 (gene 952) 20 µM | CD40, CD40 (gene 958) 20 µM | CD69, CD69 (gene 969) 14.1 µM
inactive: all other assays above

CCOC(=O)C(SP(=S)(OC)OC)c1ccccc1 (configuration not stated)
active: [3] 14.6 µM | CD38, CD38 (gene 952) 20 µM | CD69, CD69 (gene 969) 20 µM
inactive: all other assays above

Cc1cc(Cl)ccc1N
inactive: all assays above

O=S(=O)(C(Cl)(Cl)Cl)C(Cl)(Cl)Cl
inactive: [2]
active: [1] 3.21 µM | [3] 2.28 µM | CD38, CD38 (gene 952) 2.64 µM | CD40, CD40 (gene 958) 2.74 µM | CD69, CD69 (gene 969) 3.57 µM | [4] 3.13 µM | [5] 7.79 µM | [6] 2.3 µM

C[C@]12CC[C@@H](O)C[C@@H]1CC[C@@H]1[C@@H]2CC[C@]2(C)C(=O)CC[C@@H]12
inactive: all assays above

Nc1c(Oc2ccccc2)cc(O)c2c1C(=O)c1ccccc1C2=O
active: [1] 2.54 µM | CD38, CD38 (gene 952) 10 µM | CD40, CD40 (gene 958) 7.45 µM | [4] 0.795 µM
inactive: all other assays above

CC(C)N(C(=O)CCl)c1ccccc1
inactive: [1]
active: [2] 26 µM | [3] 18 µM | CD38, CD38 (gene 952) 20 µM | CD40, CD40 (gene 958) 27.5 µM | CD69, CD69 (gene 969) 20 µM | [4] 20 µM | [5] 31.1 µM | [6] 16.7 µM

CCOP(=S)(OCC)OP(=S)(OCC)OCC
active: [3] 20 µM | CD38, CD38 (gene 952) 31.8 µM | CD69, CD69 (gene 969) 30.1 µM | [4] 35.4 µM | [6] 25.3 µM
inactive: [1] | [2] | CD40, CD40 (gene 958) | [5]

O=C(N[C@H]1CN2CCC1CC2)c1ccc2c(c1)OCCO2
inactive: all assays above

Cc1cc(C(C)(C)c2ccc(O)c(C)c2)ccc1O
inactive: [1] | [2] | [3] | [5]
active: CD38, CD38 (gene 952) 14.7 µM | CD40, CD40 (gene 958) 15.4 µM | CD69, CD69 (gene 969) 15.4 µM | [4] 14.8 µM | [6] 15.7 µM

CC(C=O)Cc1ccc2c(c1)OCO2 (configuration not stated)
inactive: all assays above

[Cl][Sn]([c]1ccccc1)([c]1ccccc1)[c]1ccccc1
active: [1] 0.308 µM | [2] 0.134 µM | [3] 0.195 µM | CD38, CD38 (gene 952) 0.141 µM | CD40, CD40 (gene 958) 0.146 µM | CD69, CD69 (gene 969) 0.176 µM | [4] 0.227 µM | [5] 0.259 µM | [6] 0.125 µM

Cc1ccc2nc3sc(=O)sc3nc2c1
active: [3] 7.61 µM | CD38, CD38 (gene 952) 6.68 µM | CD40, CD40 (gene 958) 6.41 µM | [4] 8.11 µM
inactive: all other assays above

Clc1cccc(Cl)c1
inactive: all assays above
